Bioassay records as filed in PubChem.
This is a sample that favours compounds with a hit; in the whole collection about 9.5% have one here.
Tau fibril ThT: inhibitors of human tau fibril formation, thioflavin T binding | recombinant tau K18 P301L, heparin-induced fibrillization, ThT fluorescence | Potency, µM (titrated, usually from 57.4 µM), without a hit: at the top dose activity, negative = inhibition, hits mostly inhibitors | 270,000 tested, 2.1% active | AID 1460; also: nearly all actives have a fitted effect of over 55% in size
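Heparin-induced fibrillization of the P301L-mutant K18 repeat-domain fragment of human tau was followed by ThT binding in quantitative high-throughput format.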
HPGD block: HPGD (human) dehydrogenase inhibition; P15428; purified HPGD, NADH fluorescence kinetic, PGE2 substrate; Potency, µM, without a hit: at the top dose activity change, negative = inhibition, hits mostly inhibitors; 150,000 tested, 4.3% active; active = well fitted inhibition curve with a large enough effect, not every such curve was filed as active; inconclusive = small, poorly fitted or top-dose-only effect, or another doubt; inactive = no such curve, though single readings can be large or run the other way
Target sequence (P15428 whole entry, looked up): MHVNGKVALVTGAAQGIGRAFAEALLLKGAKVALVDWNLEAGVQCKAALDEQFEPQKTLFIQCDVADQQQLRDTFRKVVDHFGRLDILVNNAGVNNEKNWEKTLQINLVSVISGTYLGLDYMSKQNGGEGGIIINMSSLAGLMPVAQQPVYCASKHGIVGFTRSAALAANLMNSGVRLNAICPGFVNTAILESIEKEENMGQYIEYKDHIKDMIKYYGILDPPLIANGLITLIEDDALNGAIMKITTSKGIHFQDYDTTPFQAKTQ
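20 nM HPGD preincubated 15 min at room temperature with compound in 50 mM Tris-HCl pH 8, 0.01% Tween 20. Started with 1 mM NAD+ and 30 uM prostaglandin E2; NADH fluorescence (360/450 nm) read 5 times over 30-s intervals, last minus first.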
ALDH1A1 block: blocks purified human ALDH1A1 activity | AID 1030 | Purified ALDH1A1, NADH fluorescence, propionaldehyde substrate | Potency, µM (titrated, usually from 75.3 µM), for inactives: top-dose activity, negative = inhibition, actives largely listed as inhibitors | P00352 | 220,000 tested, 7.3% active; active = well fitted inhibition curve with a large enough effect, not every such curve was filed as active; inconclusive = small, poorly fitted or top-dose-only effect, or another doubt; inactive = no such curve, though single readings can be large or run the other way;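 also: plate controls were no enzyme wells and a reference inhibitor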
Target sequence (P00352 whole entry, looked up): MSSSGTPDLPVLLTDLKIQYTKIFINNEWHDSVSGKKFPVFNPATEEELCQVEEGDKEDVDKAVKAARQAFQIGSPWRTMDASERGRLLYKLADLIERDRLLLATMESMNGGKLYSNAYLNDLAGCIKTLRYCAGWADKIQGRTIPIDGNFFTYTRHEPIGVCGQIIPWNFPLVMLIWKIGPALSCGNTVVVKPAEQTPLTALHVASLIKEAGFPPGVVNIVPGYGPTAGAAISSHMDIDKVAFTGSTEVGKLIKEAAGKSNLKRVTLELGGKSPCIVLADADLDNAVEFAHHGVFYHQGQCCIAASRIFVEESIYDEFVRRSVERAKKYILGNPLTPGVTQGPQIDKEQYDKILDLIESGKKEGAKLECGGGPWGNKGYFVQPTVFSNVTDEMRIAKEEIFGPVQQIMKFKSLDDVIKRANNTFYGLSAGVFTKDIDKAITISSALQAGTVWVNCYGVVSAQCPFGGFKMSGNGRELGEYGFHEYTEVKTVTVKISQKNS
NPSR antagonist: antagonists of human neuropeptide S receptor cAMP signaling | Q6W5P4 | CHO-NPSR cells, cAMP TR-FRET, antagonist mode | Potency, µM (series often up to 38.3 µM), for inactives: top-dose activity change, negative = inhibition, most hits filed as inhibitors | 220,000 tested, 1% active; also: nearly all actives have a fitted effect of over 50% in size
Tau FP inhib: inhibitors of human tau fibril formation; P10636; K18 P301L tau heparin fibrillization, Alexa594 FP, 6 h; Potency, µM (doses to about 57.7 µM), without a hit: top-dose activity, negative = inhibition, actives largely listed as inhibitors; 280,000 tested, 0.39% active; AID 1468; also: nearly all actives have a fitted effect of over 55% in size
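Human K18 P301L fragment (15 uM unlabeled plus 0.24 uM Alexa 594-labeled) in 100 mM sodium acetate pH 7 with compound, aggregation induced by 20 uM heparin for 6 hr at 37 C. ThT (30 uM) added for 1 hr, then Alexa 594 FP read.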
Tau fluor counter: counter-screen for tau fibril formation inhibitors; 280,000 tested, 0.93% active; Potency, µM (titrated, usually from 57.7 µM), for inactives: at the highest dose activity change, negative = decrease; tau K18 P301L (four-repeat tau fragment) Alexa594 fluorescence, heparin fibrillization; also: nearly all actives have a fitted effect of over 55% in size
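Human K18 P301L tau (15 uM unlabeled plus 0.24 uM Alexa 594-labeled, final) in 100 mM sodium acetate pH 7 was mixed with compound and 20 uM heparin and incubated 6 hr at 37 C.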
The depositor's hits bear a star; ? = inconclusive; . = no result shown; [ ] = remark or other dose. Unless noted, calls follow the shape of the dose curve; as a rule, active = well fitted curve in the direction sought with a large enough effect; inconclusive = small, poorly fitted or top-dose-only effect, or another doubt; inactive = no such curve, though single readings can be large; an effect the other way counts as inactive or inconclusive. Unless noted, % is scaled to controls: 0 for no effect and ±100 for the full control effect; potency is read from the fitted curve at half-maximal effect.

SMILES	Tau fibril ThT	HPGD block	ALDH1A1 block	NPSR antagonist	Tau FP inhib	Tau fluor counter
O=C(NCCc1c[nH]c2ccccc12)C(=O)NCC1OCCCN1S(=O)(=O)c1cccs1 (stereo not given)	-13.9%	.	25.1µM*	5.0%	6.5%	?
Cn1cccc1/C=N/n1c(-c2ccc(Cl)cc2Cl)n[nH]c1=S	-13.0%	12.6µM*	?	-17.3%[46.1 µM]	-9.3%	-19.3%
Cc1ccc(NC(=O)CSCC(N)=O)cc1C	4.5%	-0.7%	3.7%	-12.3%[46.1 µM]	-8.2%	-0.8%
OCC1(Cc2ccccc2)CCN(Cc2ccc(-c3ccco3)cc2)CC1	?	.	?	14.6%	1.0%	-17.1%
Cc1nn(-c2ccccc2)c(N)c1C(O)(C(F)(F)F)C(F)(F)F	1.8%	-10.6%	6.6%	6.9%	4.0%	0.2%
CCN1C(=O)c2ccccc2S(=O)(=O)c2ccc(C(=O)NCc3ccccc3)cc21	1.2%	.	.	.	-3.3%	-24.7%
Cc1ccc(C2Nc3ccc4ccccc4c3C3=C2C(=O)CC(C)(C)C3)o1 (stereo not given)	?	?	?	?	8.6%	?
O=c1cc(-c2ccccc2)[nH]n1-c1nc2ccccc2[nH]1	25.1µM*	-21.4%	5.2%	-14.4%[46.1 µM]	?	?
CCN1CCCc2cc(CN(CCN3CCOCC3)C(=S)Nc3cc(F)cc(F)c3)ccc21	-9.8%	.	?	-45.7%	4.3%	-20.8%
Cc1onc(-c2c(Cl)cccc2Cl)c1/C(N)=N/OC(=O)C1CC1	-4.8%	.	-6.7%	-9.4%	-0.4%	-9.1%
Cc1c(Cl)cccc1NC(=S)N=Nc1c(O)n(CN2CCOCC2)c2ccccc12	?	-8.7%	?	-48.1%	-14.3%	17.8µM*[quencher]
Cc1nnsc1C(=O)Oc1ccc(Cl)cc1	?	.	.	.	0.0%	-19.4%
Cc1ccc(C(=O)Nc2nnc(S(=O)(=O)N3CCCc4ccccc43)s2)cc1	?	.	.	.	-5.6%	-7.4%
O=C(Cc1ccccc1)NNC(=O)Nc1ccc(Cl)c(Cl)c1	2.0%	-1.6%	4.4%	2.9%	-5.4%	-7.8%
Cc1cc2cc(CN(Cc3ccc4c(c3)OCO4)C(=O)c3cnccn3)c3nnnn3c2cc1C	-5.0%	-18.4%	14.1µM*	-16.9%[46.1 µM]	10.3%	-11.0%
CC(=O)c1cccc(NC(=O)COC(=O)c2cccc(N3C(=O)c4ccccc4C3=O)c2)c1	-14.1%	-11.7%	14.1µM*	2.2%	-4.3%	-29.9%
COC(=O)[C@@H](NC(=O)NCc1ccco1)C(C)C	-19.5%	-9.3%	10µM*	-13.7%[46.1 µM]	4.4%	-6.7%
COc1ccc(N2CCN(c3n[nH]c(N)n3)CC2)cc1	-2.4%	.	24.8%	5.5%	3.7%	-4.1%
O=C(c1ccc(S(=O)(=O)N2CCCCCC2)cc1)N1CCN(c2ccccn2)CC1	-12.5%	-17.8%	12.6µM*	-22.8%[46.1 µM]	?	-3.3%
COc1ccc(N2Nc3n[nH]c(N)c3N2)cc1	8.91µM*	-11.3%	-4.1%	-13.3%[46.1 µM]	12.1%	?
O=S(=O)(CCC(F)=C(F)F)c1nnnn1C1CCCCC1	-1.4%	-7.5%	18.2%	.	?	4.3%
COc1ccc(-c2nnc(SCCC(=O)O)n2-c2ccccc2)cc1	-8.3%	31.6µM*	?	-20.3%[46.1 µM]	7.5%	0.6%
Cc1ccc(NC(=O)c2cc3c(=O)n(Cc4ccco4)ccc3nc2C)cc1C	?	.	.	.	-2.9%	-22.2%
Cc1ccc(NC(=O)Cc2nc(CSc3nnc(-c4ccc5c(c4)OCO5)o3)cs2)cc1	?	-8.0%	?	-20.0%[46.1 µM]	-4.6%	-17.1%
CCc1nn2c(=O)cc(COC(=O)c3cccc(NC(=O)c4ccccc4C)c3)nc2s1	-14.5%	.	.	.	-3.8%	0.5%
SMILES	Tau fibril ThT	HPGD block	ALDH1A1 block	NPSR antagonist	Tau FP inhib	Tau fluor counter
CCC(=O)c1ccc(OCC(=O)Nc2nn3cnnc3s2)cc1	?	-20.7%	0.6%	-5.0%[46.1 µM]	-5.0%	-7.7%
CC(/C=N/n1c(C2CCCCC2)n[nH]c1=S)=C\c1ccccc1	?	?	-7.8%	?	1.0%	-24.0%
S=c1[nH]nc(C2CCCCC2)n1/N=C/c1cccs1	?	12.6µM*	22.4µM*	-17.1%[46.1 µM]	-1.7%	-20.8%
Cc1cccc(-n2cc(-c3ccccc3)c3c(N4CCOCC4)ncnc32)c1	?	.	17.8µM*	-55.0%	4.6%	-9.1%
Cc1cc(C(C#N)c2ccccc2F)n2ncnc2n1 (stereo not given)	0.6%	.	15.8µM*	15.9%	1.8%	5.9%
CCc1ccccc1NC(=O)c1sc2nc3n(c(=O)c2c1C)CCC3	-9.1%	.	.	.	2.5%	?
CCCOC(=O)Nc1cccc(C(C)=O)c1	-1.2%	10µM*	-1.5%	5.6%[46.1 µM]	5.9%	2.2%
CCC(=O)Nc1ccc(NC(=S)Nc2ccccc2)cc1	-15.5%	-2.8%	?	11.3%	3.2%	-12.9%
O=C(Nc1ccc(Cl)c(Cl)c1)Nc1nc(-c2ccccc2)cs1	11.6%	-4.1%	5.1%	-27.4%	17.8µM*	?
O=S(=O)(c1ccccc1)c1nc(-c2ccccc2)oc1N1CCOCC1	8.6%	.	3.55µM*	0.4%	5.2%	7.0%[2.34 µM]
CN(C)c1ccc(/C=N\NC(=S)SCN2C(=O)C3CCC(C)(C2=O)C3(C)C)cc1 (stereo not given)	8.91µM*	?	?	-10.8%	7.3%	12.6µM*[quencher]
O=C(CNC(=O)c1ccco1)OCc1ccc(Cl)cc1	4.1%	-12.1%	?	17.9%[46.1 µM]	7.3%	14.2%
Cc1cc(/C=C2\NC(=O)NC2=O)c(C)n1-c1cccnc1	-13.8%	.	.	-24.5%	1.6%	-6.9%
Cc1ccc(/C=N/n2c(-c3ccncc3)n[nH]c2=S)cc1	-9.6%	20µM*	?	-19.9%	2.3%	-6.7%
c1ccc2c(COn3nnc4ccccc43)cccc2c1	-15.2%	?	-64.0%	-26.1%[46.1 µM]	-6.5%	-24.4%
CCN(Cc1ccccc1)C(=O)CCCOc1ccccc1	-11.9%	-28.7%	-3.0%	-11.1%[46.1 µM]	1.9%	-11.0%
COc1cccc(-c2cn3c(n2)sc2cc(C(=O)NCCc4ccccc4)ccc23)c1	-14.5%	.	.	.	4.3%	-15.9%
COc1ccc(C(=O)CSc2nnc(-c3ccco3)n2C)cc1	-15.2%	-3.6%	?	2.0%[46.1 µM]	2.0%	3.4%
Cc1nc2c(C(=O)NCc3ccc4c(c3)OCO4)cnn2c(C)c1Cc1ccc(F)cc1Cl	-7.6%	?	?	10µM*	-1.6%	-3.3%
